Giardia FBPA inh: Giardia lamblia aldolase inhibition | Potency, µM (titrated, usually from 59.6 µM), for the others: top-dose activity, negative = inhibition, usual class: inhibitors | AID 2451 | A8B2U2 | purified Giardia FBPA | actives 0.71% (n = 290,000); also: potency is read from the fitted curve at half-maximal effect; nearly all actives have a fitted effect of over 55% in size
Target sequence (A8B2U2 whole entry, looked up): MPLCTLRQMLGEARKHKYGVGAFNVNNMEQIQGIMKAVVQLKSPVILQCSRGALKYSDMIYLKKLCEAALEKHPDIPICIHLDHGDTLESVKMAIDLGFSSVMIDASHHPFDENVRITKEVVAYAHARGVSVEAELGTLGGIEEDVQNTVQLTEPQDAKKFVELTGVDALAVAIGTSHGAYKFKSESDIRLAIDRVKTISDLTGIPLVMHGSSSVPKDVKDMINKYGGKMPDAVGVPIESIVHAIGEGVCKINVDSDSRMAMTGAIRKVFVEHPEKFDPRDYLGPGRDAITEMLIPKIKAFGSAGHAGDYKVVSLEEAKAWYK
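40 nM FBPA preincubated 10 min at RT with compound (up to 57.5 uM final), then substrate plus GAPDH/TPI/NAD/arsenate coupling and diaphorase/resazurin added. Fluorescence read after 20 min at RT, 525/598 nm.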
FMDV antiviral: antivirals against foot and mouth disease virus; FMDV antiviral cell-based qHTS; Potency, µM (top dose mostly 57.9 µM), inactives show at the top dose activity change, negative = inhibition, actives largely listed as inhibitors; actives 1.2% (n = 410,000); calls by dose curve; tested in HEK293T cells; also: read-out not given here; potency is read from the fitted curve at half-maximal effect; nearly all actives have a fitted effect of over 45% in size
MARV entry inh: inhibitors of Marburg virus binding or cell entry | Potency, µM (doses to about 37.8 µM), for the others: at the top dose activity change, negative = inhibition, hits mostly inhibitors | Marburg virus pseudotyped entry inhibition, cell reporter | AID 540276 | actives 1.8% (n = 300,000); calls by dose curve; tested in HEK293 cells; also: potency is read from the fitted curve at half-maximal effect
LASV entry inh: inhibitors of Lassa virus binding or cell entry | actives 1.2% (n = 300,000) | Potency, µM (highest dose often 37.9 µM), for inactives: top-dose activity change, negative = inhibition, usual class: inhibitors | Lassa virus pseudotype entry inhibition, cell reporter; calls by dose curve; tested in HEK293 cells; also: potency is read from the fitted curve at half-maximal effect; nearly all actives have a fitted effect of over 50% in size
HCMV antiviral: blocks human cytomegalovirus replication. HFF cells, HCMV-luciferase reporter, 72 h; stronger effect = lower value. activity change, negative = inhibition, % at 57.5 µM. actives 4.5% (n = 410,000). AID 1259415; in the data active = activity change below about -60%; inconclusive = no clear call, values can overlap the other calls; inactive = above about -39%
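Luciferase read-out from HCMV-luciferase-infected HFFs (MOI 1 PFU/cell) 72 h post infection at 37C; compounds added after 16 h cell attachment; activity normalized between buffer-only basal and Salinomycin (10uM) inhibitor controls.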
HCV inhibitor: blocks hepatitis C virus; Huh7.5.1 HCVcc-Cre infection, luciferase reporter, 44 h; Potency, µM (top dose mostly 41.8 µM), for the others: at the highest dose activity change, negative = inhibition, actives largely listed as inhibitors; actives 3.4% (n = 340,000); also: potency is read from the fitted curve at half-maximal effect
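Infectious HCV cell culture screen: compound-treated cells (1,000/well, pre-plated 4 h) are infected with HCVcc-Cre at roughly 0.5 moi and grown 44 h. Infection is quantified by luciferase signal after 15 min substrate incubation at room temperature.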
An asterisk follows results filed as active; [ ] = remark or other dose. A selection: hits, their analogues and other compounds. The true share with any hit is near 8.3%. Unless noted, calls follow the shape of the dose curve; as a rule, active = well fitted curve in the direction sought with a large enough effect; inconclusive = small, poorly fitted or top-dose-only effect, or another doubt; inactive = no such curve, though single readings can be large; an effect the other way counts as inactive or inconclusive. % is scaled to controls: 0 for no effect and ±100 for the full control effect.

What do the screens show for `Cn1c(=O)c(-c2cccc(C#N)c2)nc2cnc(Oc3ccccc3)nc21`?
Giardia FBPA inh: 5%; FMDV antiviral: -7%

What do the screens show for `N#CC1=C(SCC(=O)c2ccc(Br)cc2)NC2=C(C(=O)CCC2)[C@H]1c1ccco1`?
MARV entry inh: 8.9µM*

How did COc1ccc(-c2ccc3c(c2)[C@@H]2C[C@H](N(C)C(=O)Nc4ccccc4)[C@H]([C@H](C)O)C(=O)N2CC3)cc1 do in these assays?
FMDV antiviral: -23%; HCMV antiviral: -5; HCV inhibitor: 2µM*

What do the screens show for `CCN(CC)c1cc(C)c2cc(NC(=O)c3cccc(F)c3)ccc2n1`?
FMDV antiviral: -1%; MARV entry inh: inconclusive; LASV entry inh: -22%[46.1 µM]; HCMV antiviral: inconclusive

What do the screens show for `Cc1ccc(NC(=S)NCCN(C2CCCCC2)C2CCCC2)cc1`?
Giardia FBPA inh: 0%; FMDV antiviral: 14%; HCMV antiviral: inconclusive; HCV inhibitor: inconclusive

Results for Cc1ccsc1CN(C)CC(=O)Nc1cccc(S(=O)(=O)N(C)c2ccccc2)c1 ?
FMDV antiviral: -13%; MARV entry inh: inconclusive; LASV entry inh: -22%; HCMV antiviral: inconclusive; HCV inhibitor: inconclusive

How did Cc1ccc(COC(=O)c2ccc(-c3nnn(Cc4ccc(C)cc4)n3)cc2)cc1 do in these assays?
FMDV antiviral: -21%; MARV entry inh: -15%[46.1 µM]; LASV entry inh: -7%[46.1 µM]; HCMV antiviral: 1

Results for COC(=O)c1ccc(NC(=O)CN(C)S(=O)(=O)c2ccc3c(c2)CCCC(=O)N3)cc1 ?
FMDV antiviral: 32µM*; LASV entry inh: inconclusive; HCMV antiviral: 2

How did c1ccc(-c2cc(CSc3nc4ccccc4[nH]3)on2)cc1 do in these assays?
Giardia FBPA inh: -16%; FMDV antiviral: inconclusive; MARV entry inh: inconclusive; LASV entry inh: -15%; HCMV antiviral: inconclusive; HCV inhibitor: 4µM*

What do the screens show for `C=CCOCC1CN2C(CCC(C)C2c2ccc(Br)cc2)C(=O)O1` (centres undefined)?
Giardia FBPA inh: 2%[12.9 µM]

How did COc1ccccc1C1CN(Cc2c(C)nc3sccn23)Cc2ccccc2O1 (centres undefined) do in these assays?
FMDV antiviral: 7%

Results for Cc1ccccc1OC(=O)CSc1nnc(-c2ccc(F)cc2)o1 ?
FMDV antiviral: -25%; MARV entry inh: 17%[46.1 µM]; LASV entry inh: 6%[46.1 µM]; HCMV antiviral: 15

What do the screens show for `O=C(c1cnn2c(C(F)F)cc(C3CC3)nc12)N1CCc2ccccc2C1`?
Giardia FBPA inh: -5%; FMDV antiviral: inconclusive; MARV entry inh: inconclusive; LASV entry inh: inconclusive; HCMV antiviral: 19; HCV inhibitor: 8.9µM*

Results for Cc1ccc2nc3c(c(Nc4ccc5c(c4)OCCO5)c2c1)CCC3 ?
Giardia FBPA inh: 3%; FMDV antiviral: -44%; MARV entry inh: inconclusive; LASV entry inh: 14µM*; HCMV antiviral: -66*; HCV inhibitor: inconclusive

Results for NC1=CC(=O)c2cccc3cccc1c23 ?
Giardia FBPA inh: 20µM*

How did O=C(Nc1ccc(S(=O)(=O)NCCc2ccccc2)cc1)c1ccco1 do in these assays?
Giardia FBPA inh: 11%; FMDV antiviral: 66%; MARV entry inh: 12%; LASV entry inh: -18%; HCMV antiviral: inconclusive; HCV inhibitor: -15%

Results for N#CCSc1nc(-c2ccccc2)cs1 ?
Giardia FBPA inh: -6%; FMDV antiviral: 23%; MARV entry inh: 2%; LASV entry inh: 15%; HCMV antiviral: -63*; HCV inhibitor: 14%

What do the screens show for `CNS(=O)(=O)c1cccc(C(=O)OCC(=O)Nc2ccc(-c3nc4ccc(C)cc4s3)cc2)c1`?
Giardia FBPA inh: 5%; FMDV antiviral: -39%; MARV entry inh: inconclusive; LASV entry inh: inconclusive; HCV inhibitor: -15%

Results for Cc1c(NC(=O)c2cnn3c(C(F)(F)F)cc(-c4ccco4)nc23)c(=O)n(-c2ccccc2)n1C ?
Giardia FBPA inh: 0%; FMDV antiviral: inconclusive; MARV entry inh: -14%; LASV entry inh: -11%; HCMV antiviral: -62*; HCV inhibitor: 11%

Results for Cn1c(SCC(=O)c2ccc(F)cc2)nnc1-c1ccccc1Br ?
FMDV antiviral: 20%; MARV entry inh: inconclusive; LASV entry inh: -14%[46.1 µM]; HCMV antiviral: -16

Results for COC(=O)CSc1ncnc2scc(-c3ccccc3)c12 ?
Giardia FBPA inh: 28%; FMDV antiviral: 7%; MARV entry inh: -3%[46.1 µM]; LASV entry inh: -20%; HCMV antiviral: -29; HCV inhibitor: -15%

Results for C[C@H]1[C@@H](NC(=O)Nc2ccc(C(F)(F)F)cc2)CC[C@@]23CCCN2C(=O)CCC[C@@H]13 ?
HCMV antiviral: -27

Results for Cc1ccc(C)c(N2CCN(c3nc4ccccc4n4nnnc34)CC2)c1 ?
FMDV antiviral: 27%; MARV entry inh: inconclusive; LASV entry inh: 22%[46.1 µM]; HCMV antiviral: 118

Results for O=c1c2ccccc2[nH]c(=S)n1-c1cccc(S(=O)(=O)N2CCCC2)c1 ?
Giardia FBPA inh: -12%; FMDV antiviral: -28%; MARV entry inh: 0%[46.1 µM]; LASV entry inh: 12%; HCMV antiviral: -77*; HCV inhibitor: -12%

What do the screens show for `OC(c1ccccc1)c1ccncc1` (centres undefined)?
FMDV antiviral: 3%; HCMV antiviral: -1; HCV inhibitor: 13%

Results for NC(=O)c1cc([N+](=O)[O-])ccc1NCCc1ccccc1 ?
Giardia FBPA inh: 3%; FMDV antiviral: 25%; HCMV antiviral: -12; HCV inhibitor: 11µM*

What do the screens show for `O=C(O)c1ccc(Nc2nc3c(s2)CCCC3)cc1`?
Giardia FBPA inh: 1%; FMDV antiviral: 10µM*; HCMV antiviral: inconclusive; HCV inhibitor: 9%

How did COc1cc(CNc2ccc3[nH]c(=O)[nH]c3c2)ccc1OCc1ccc(C)cc1 do in these assays?
Giardia FBPA inh: 1%; FMDV antiviral: -2%; MARV entry inh: -24%[46.1 µM]; LASV entry inh: -12%[46.1 µM]; HCMV antiviral: 14; HCV inhibitor: inconclusive

Results for C[C@H]1[C@@H](NS(=O)(=O)c2ccc([N+](=O)[O-])cc2)CC[C@@]23CCCN2C(=O)CCC[C@@H]13 ?
HCMV antiviral: -21

What do the screens show for `CCOC(=O)Cc1nn(Cc2nc(-c3ccc(C#N)cc3)cs2)c(=O)c2ccccc12`?
Giardia FBPA inh: -7%; FMDV antiviral: 18µM*; MARV entry inh: inconclusive; LASV entry inh: inconclusive; HCMV antiviral: inconclusive; HCV inhibitor: 10µM*
